According to article PMC4336329 (PLoS ONE, 2015):
Among all 310,000 compounds or so, about 14,000 (4.5%) showed an effect of 50% or more. Effects have a minus sign here. Many of the other results were omitted from the sample, so strong results are more common in it than they were.

target: human ether-à-go-go-related gene (hERG) potassium channel (human, UniProt Q12809); assay: primary screen, population patch clamp on CHO cells stably expressing hERG; higher = less effect of the substance
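Also: peak tail current of the secondary pulse compared with the same well before compound.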

Chain of human ether-à-go-go-related gene (hERG) potassium channel (Q12809 whole entry, looked up): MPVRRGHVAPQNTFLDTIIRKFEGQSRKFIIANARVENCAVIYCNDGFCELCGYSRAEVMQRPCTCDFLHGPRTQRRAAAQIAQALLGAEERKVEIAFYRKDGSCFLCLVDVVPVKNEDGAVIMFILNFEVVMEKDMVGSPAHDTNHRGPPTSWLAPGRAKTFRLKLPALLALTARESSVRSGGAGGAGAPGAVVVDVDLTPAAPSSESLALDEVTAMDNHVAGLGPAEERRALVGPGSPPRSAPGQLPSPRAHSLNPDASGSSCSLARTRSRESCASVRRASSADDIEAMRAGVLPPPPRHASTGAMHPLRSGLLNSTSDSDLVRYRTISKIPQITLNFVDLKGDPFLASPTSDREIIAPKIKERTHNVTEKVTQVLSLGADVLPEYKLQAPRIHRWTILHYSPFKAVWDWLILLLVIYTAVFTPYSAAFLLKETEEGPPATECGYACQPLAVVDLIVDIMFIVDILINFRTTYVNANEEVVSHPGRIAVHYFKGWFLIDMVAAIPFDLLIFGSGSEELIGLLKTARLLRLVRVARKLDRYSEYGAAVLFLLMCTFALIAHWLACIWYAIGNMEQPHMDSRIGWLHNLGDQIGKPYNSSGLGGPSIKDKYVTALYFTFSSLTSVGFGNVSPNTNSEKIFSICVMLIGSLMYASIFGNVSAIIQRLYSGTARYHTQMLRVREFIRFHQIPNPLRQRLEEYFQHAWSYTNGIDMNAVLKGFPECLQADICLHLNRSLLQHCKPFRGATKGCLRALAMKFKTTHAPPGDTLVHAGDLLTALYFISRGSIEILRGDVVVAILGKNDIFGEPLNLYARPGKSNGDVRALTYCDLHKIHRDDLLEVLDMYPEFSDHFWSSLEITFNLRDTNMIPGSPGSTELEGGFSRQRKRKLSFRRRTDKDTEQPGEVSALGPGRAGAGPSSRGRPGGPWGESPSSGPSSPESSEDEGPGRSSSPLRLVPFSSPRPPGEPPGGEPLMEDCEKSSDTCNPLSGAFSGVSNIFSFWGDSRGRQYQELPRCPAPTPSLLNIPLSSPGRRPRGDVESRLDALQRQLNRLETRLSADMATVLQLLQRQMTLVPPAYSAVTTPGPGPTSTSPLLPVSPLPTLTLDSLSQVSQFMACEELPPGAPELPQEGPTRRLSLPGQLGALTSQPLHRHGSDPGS

Row | Structure (SMILES) | hERG current change (%, negative = inhibition) at 10uM [%]
1 | Cc1ccccc1Nc1nc(N)nc(COC(=O)CCNS(=O)(=O)c2ccccc2)n1 | -9.32
2 | Cc1ccc(-n2c(SCC(=O)N3c4ccccc4Sc4ccccc43)nnc2-c2ccncc2)cc1 | -3.06
3 | COc1ccccc1N1CCN(C(=O)c2cc3cc(F)ccc3[nH]2)CC1 | 15.8
4 | CN(Cc1ccccc1F)C(=O)c1ccc(NS(=O)(=O)c2ccc3[nH]c(=O)[nH]c3c2)cc1 | 6.14
5 | CN(CC#CCC(c1ccccc1)c1ccccc1)C(C)(C)C.Cl | -83.3
6 | CCC(OCC(O)CN1CCN(CCN2C(=O)c3cccc4cccc(c34)C2=O)CC1)c1ccccc1.Cl (stereo not drawn) | -58.4
7 | CN1CCSc2ccc(C(=O)NCc3ccccc3)cc21 | -9.52
8 | CN(CC1CCCN(CCc2ccc(Cl)cc2)C1)C(=O)c1ccoc1 (stereo not drawn) | -85.7
9 | C=CCNc1ncnc2c1cnn2-c1ccc(C)cc1C | 3.76
10 | O=[N+]([O-])c1ccc(N2CCN(CCO)CC2)cc1Sc1nc2ccccc2[nH]1 | -12.4
11 | COc1cc(CN2CCN(c3ccccc3F)CC2)cc(OC)c1O | -26.4
12 | CC(Oc1ccc(F)cc1)C(=O)Nc1nc(-c2ccccn2)cs1 (stereo not drawn) | -76.3
13 | CC(C)C(=O)Nc1ccc2c(c1)C(=O)NC2=O | 14.3
14 | O=C1CCCC2=C1C(c1ccncc1)Nc1ccccc1N2 (stereo not drawn) | 10.2
15 | COc1ccc(NC(=O)c2cccc(OC(F)F)c2)cc1Cl | -22.2
16 | O=C(CSc1ccccc1)NC(=O)NCc1ccccc1 | 5.87
17 | CC(C)Cc1nnc(NC(=O)CCC(=O)N2CCN(c3ccc(Cl)cc3)CC2)s1 | -3.51
18 | CCOC(=O)c1cnc2c(cnn2C)c1NCc1ccc(OC)cc1 | 16
19 | Cc1ccc(C(=O)N2CCCC(N3CCN(c4cccc(C(F)(F)F)c4)CC3)C2)s1 (stereo not drawn) | -51
20 | CC(C)OCCCn1c(SC(C)C(=O)NCC2CCCO2)nc2cc(Cl)ccc2c1=O (stereo not drawn) | -20.6
21 | CCOc1ccc(C(=O)c2cc([N+](=O)[O-])ccc2N2CCOCC2)cc1 | -20.4
22 | Cc1ccc(-n2nc3c(c2NC(=O)c2ccco2)CS(=O)C3)cc1 (stereo not drawn) | -8.69
23 | O=C(COc1ccc(Br)cc1)Nc1ccc([N+](=O)[O-])cn1 | -19.7
24 | COc1cccc(OCCOCC(O)CN2CCN(Cc3ccc(Cl)cc3)CC2)c1.Cl (stereo not drawn) | -72.3
